# In the supplement of paper PMC10105736:
# A number with no mark means an inactive call.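 The calls were made as follows: active = MAPPIT score above the 99th percentile of random reference set scores in the same batch; inactive = at or below it.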
# B1: crn (protein)
# chain: MERPQKMPKVAKVKNKAPAEVQITAEQLLREAKERDLEILPPPPKQKISDPAELADYQQRKRKTFEDNLRKNRMVVSHWIKYAQWEEQQQEIQRARSIWERALDNEHRNVTLWLKYAEMEMKNKQVNHARNLWDRAVTIMPRVNQFWYKYTYMEEMLENVAGARQVFERWMEWQPEEQAWQTYVNFELRYKEIDRAREIYERFVYVHPDVKNWIKFARFEESHGFIHGSRRVFERAVEFFGDDYIEERLFIAFARFEEGQKEHDRARIIYKYALDHLPKDRTQELFKAYTKHEKKYGDRAGIEDVIVSKRKYQYEQEVAANPTNYDAWFDYLRLIEAEGDRDQIRETYERAISNVPPANEKNFWRRYIYLWINYALYEELEAEDAERTRQIYKTCLELIPHKQFTFSKLWLLYAQFEIRCKELQRARKALGLAIGMCPRDKLFRGYIDLEIQLREFERCRMLYEKFLEFGPENCVTWMKFAELENLLGDTDRARAIFELAVQQPRLDMPELLWKAYIDFEVALGETELARQLYERLLERTQHVKVWMSFAKFEMGLSHGDSGPDAELNVQLARRIYERANEMLRQLGDKESRVLLLEAWRDFERDASDSQEMQKVMDKMPRRIKKRQKIVSDNGVEEGWEEVFDYIFPEDEMARPNLKLLAAAKMWKTQKDNTVDDPPATAIASEPEPAADAAPADTTDSGD
# B2: RasGAP1 (protein)
# chain: MLLKKKRYMFDERDDNNINSPVAVEPSSNNNKMADTREVRIEEQLKVKIGEAKNLSSRNAANTSCSTQGTRDVYCTIALDQEEICRTPTIERTLTPFFGEEHQFKIPRRFRYLTIYLWDRDMKQDKPIGKIAIKREELHMYNHKDHWFSLRPVDQDSEVQGMVNVEVAFTEAQQTQSLSEGIDLGQHTLRHHQNLPHHSHQQRAHLNDYKENSELSNIQRASAAAASSSSAAMTLKTRAAGLFGHVHHPPSQTQHFPIINTTSTSSDQLSNWKSHGRFVGVTIKVPACVDLAKKQGTCDPFVVCTAHYSNKHQVTRRTKQRKKTVDPEFDEAMYFDLHIDADAGSTNTTGSNKSAGSLESSANKGYSIYPVGGADLVEIVVSVWHDAHGAMSDKVFLGEVRLPMLNKQEQQAVNPSAWYYLQPRSMTHSSRSLNATPRSCATPPGTRLSVDSTIGSLRLNLNYTADHVFPLATYDDLMNLLLESVDQRPITVSAVSILGELVSGKTEVAQPLVRLFTHTERIAPIIKALADHEISHLTDPTTIFRGNTLVSKMMDEAMRLSGLHYLHQTLRPVLSQIVAEKKPCEIDPSKIKDRSAVDTNLHNLQDYVERVFEAITKSADRCPKVLCQIFHDLRECAGEHFPSNREVRYSVVSGFIFLRFFAPAILGPKLFDLTTERLDAQTSRTLTLISKTIQSLGNLVSSRSSQQTCKEEFTVELYKKFCTEQHVDAVKHFLEVISTPSHASSSVHPAAAAATPLEPVLLKEGLMTKYPTSRKRFGRQFKQRHFRLTTHSLSYAKSKGKQPICDIPLQEIASVEQLKDKSFKMQNCFKIVHNDRSLIVQTTNCVEEREWFDLLHKICLMNSIRMQYFHPSAFVSGFYSCCGRSDENSPGCKKVLDKTMDYFQMDLVTALDPALDLQRIHTLIMSNMSVLESLLDPLTYHQSLSQTQHQQHNPLVPLATDLQKHSPQAFAEFKRTIEKLREKAYAIDRDHRDYKQGITRQLKYGSRQAPIGDDNYWHMMRAAGQLNQQHHQQQQHQQQQQQQQQQQLQQFQPQPVLPQMQNVRAYPYQPATSNMNAYCLHNMQYQQQRLPFHQQQQQHHQQLQQQQSQFQPLRSHQLQRHNNNLNNNNCGNGSSSSPSSTTSSVVAAPPSTTSSSQPAPPIY
# B3: grau (protein)
# chain: MDICRLCLRGVSGAQMCLQIFDVDSGESKVAEVLRQHFWFEVLPNDEISKVICNVCWTQVSEFHQFYVSIQEAQVIYATTSKFKQDPEMVNTSWPEEVLMPADVLAVDNDVGAQINVNPLDELDLSQPMSPEDSKVGIKTERQSPDMELLFEDANNEQDEDYEDDEDDDTDDLIVTRSGRKRKRDVAKPAKTKRGTVSVGRKGKEKMVVKRGPPKRIFKMERLPPFCKEDEELIKRYIVMGCELCIFLAEDFDGIREHFKDKHPDERPYIKCCGRKLNKRCLIQEHARRHENPEYIKCKDCGKVFANSSVLRAHWLVHHVPDEECDFQCEDCGKRFSRRNLLELHKGSHVPVNERKFICPQCPKHNAFATEYHMQVHISMQHRKAANICHVCGKKIKDKAVFEKHVRLHFEESGPRIKCPRPDCESWLKDEDNLKQHLRRHNDEGKLFICSECGKSCKNSRALIGHKRYSHSNVIYTCEQCGKTFKKDISLKEHMAQHTGEPLYKCPFCPRTFNSNANMHSHKKKMHPVEWDIWRKTKTGSSQKVLPSAQVAQMFRDDADVAAIANDYSG
# B4: sicily (protein)
# chain: MRRLVRNWNCRLLFNAKSGQEIVSHAGIHQEAKTNAIPREKKVIEADKNGYGAKHCMSLVEKYDYENYLCTLLLPRELRRAAFALRAFNVEVSRSVSGHQIEPQIAKMRLKFWHDSIDKCFEPDSQRSYVEDQPVLRELKHTVGSRKLNKVYLRRLVTARERPPTHAFESIRELEEYTEQTFSSLLLLLLEVGGVRDLNADHAASHLGKAQGIATLLRSIPLAGRQQAPCIPLEVLVLHGVSQERIIRSKSDDKGVEDCIFDVASAANTHLKLARQLHDKVPPQVRKIFLSAVATDAYLERLRRANFLLTHKSCVGRDTLLPARLFWKSLLNRF
# B5: Sxl (protein)
# chain: MYGNNNPGSNNNNGGYPPYGYNNKSSGGRGFGMSHSLPSGMSRYAFSPQDTEFSFPSSSSRRGYNDFPGCGGSGGNGGSANNLGGGNMCHLPPMASNNSLNNLCGLSLGSGGSDDLMNDPRASNTNLIVNYLPQDMTDRELYALFRAIGPINTCRIMRDYKTGYSFGYAFVDFTSEMDSQRAIKVLNGITVRNKRLKVSYARPGGESIKDTNLYVTNLPRTITDDQLDTIFGKYGSIVQKNILRDKLTGRPRGVAFVRYNKREEAQEAISALNNVIPEGGSQPLSVRLAEEHGKAKAAHFMSQMGVVPANVPPPPPQPPAHMAAAFNMMHRGRSIKSQQRFQNSHPYFDAKKFI
# B6: bora (protein)
# chain: MYNDEVRTPQALKNRYITNVNGLKCRARRNSHSNSSNSSAASATPTNGGKENGKYSPQMSGNVCTPPPKRLHKVRNPFEGAMADRLHLPLIASPSLFRSRTPQLSSTQFEWNIDEVSQLKPADVEPHETQFHDSPDPEQESKAQLAISAFFKESLIVPSPVDCPLRKQRIILNCSEDNTPISNKSRRMRDCEVQTELTLPPILPKALEDALRPYFQPHLAGRLSGRSKSSGGPDIFNSSMRRKLFDLHNVIVLGEQDTAEPSRSMVGSSPQGKQTMFAGRLSDSASGESSFGCLSPIRNLCGLPPGTPDNGTCSGKRKLLMHELELPSPIAPSEHLSRRLVHSKVEISVTEQHDTLSERTALKFTPDRSSSPMGGGLEHSDCSINQRVRRLRVNSTRQVVIETGDQPLFEETEGEEEEAESEDDEEADAMQLSTVSFNCSSSNSDTPRGHKRHRSAQRKNLSQSFSANLEEEADQTQGGAGSIQPAEPPSVAMPQQGARIPLYRADSGFNETSSTTFAFSQDLPLDVSMACCSTPSTRS
# B7: Shrm (protein)
# chain: MKMRNHKENGNGSEMGESTKSLAKMEPENNNKISVVSVSKLLLKDSNGANSRSSNSNASFSSASVAGSVQDDLPHHNSSSSQLGQQHGSSLDQCGLTQAGLEEYNNRSSSYYDQTAFHHQKQPSYAQSEGYHSYVSSSDSTSATPFLDKLRQESDLLSRQSHHWSENDLSSVCSNSVAPSPIPLLARQSHSHSHSHAHSHSNSHGHSHGHAHSASSSSSSNNNSNGSATNNNNNNSSESTSSTETLKWLGSMSDISEASHATGYSAISESVSSSQRIVHSSRVPTPKRHHSESVLYLHNNEEQGDSSPTASNSSQMMISEEANGEESPPSVQPLRIQHRHSPSYPPVHTSMVLHHFQQQQQQQQDYQHPSRHHTNQSTLSTQSSLLELASPTEKPRSLMGQSHSMGDLQQKNPHQNPMLGRSAGQQHKSSISVTISSSEAVVTIAPQPPAGKPSKLQLSLGKSEALSCSTPNMGEQSPTNSIDSYRSNHRLFPVSTYTEPVHSNTSQYVQHPKPQFSSGLHKSAKLPVITPAGATVQPTWHSVAERINDFERSQLGEPPKFAYLEPTKTHRLSNPALKALQKNAVQSYVERQQQQQKEEQQLLRPHSQSYQACHVERKSLPNNLSPIMVGLPTGSNSASTRDCSSPTPPPPPRRSGSLLPNLLRRSSSASDYAEFRELHQAQGQVKGPSIRNISNAEKISFNDCGMPPPPPPPRGRLAVPTRRTSSATEYAPMRDKLLLQQAAALAHQQHHPQQHRHAQPPHVPPERPPKHPNLRVPSPELPPPPQSELDISYTFDEPLPPPPPPEVLQPRPPPSPNRRNCFAGASTRRTTYEAPPPTAIVAAKVPPLVPKKPTSLQHKHLANGGGGSRKRPHHATPQPILENVASPVAPPPPLLPRARSTAHDNVIASNLESNQQKRSNSKASYLPRQSLEKLNNTDPDHGIYKLTLTSNEDLVAHTKPSYGVTGKLPNNLPDVLPLGVKLHQQPKLQPGSPNGDANVTLRYGSNNNLTGNSPTVAPPPYYGGGQRYSTPVLGQGYGKSSKPVTPQQYTRSQSYDVKHTSAVTMPTMSQSHVDLKQAAHDLETTLEEVLPTATPTPTPTPTPTPPRLSPASSHSDCSLSTSSLECTINPIATPIPKPEAHIFRAEVISTTLNTNPLTTPPKPAMNRQESLRENIEKITQLQSVLMSAHLCDASLLGGYTTPLITSPTASFANEPLMTPPLPPSPPPPLEPEEEEEQEENDVHDKQPEIEELQLMQRSELVLMVNPKPSTTDMACQTDELEDRDTDLEAAREEHQTRTTLQPRQRQPIELDYEQMSRELVKLLPPGDKIADILTPKICKPTSQYVSNLYNPDVPLRLAKRDVGTSTLMRMKSITSSAEIRVVSVELQLAEPSEEPTNLIKQKMDELIKHLNQKIVSLKREQQTISEECSANDRLGQDLFAKLAEKVRPSEASKFRTHVDAVGNITSLLLSLSERLAQTESSLETRQQERGALESKRDLLYEQMEEAQRLKSDIERRGVSIAGLLAKNLSADMCADYDYFINMKAKLIADARDLAVRIKGSEEQLSSLSDALVQSDC
# B8: Sras (protein)
# chain: MKNLSETEAEVTMQENVVHESLPQIPVATSVSCCFVLAVLYVGSLYIWSTKHNRDHPTTVKRRFASVSMVMLAAPFFVYFFSSPELLSRVPFPKLLGLRLEGLWQAVVIPYSLTVLLFLGPIFVNMQNESVRSYFDLDYWRGSFGSIIWVRNHVIAPLSEEFVFRACMMPLILQSFSPLVAVFITPLFFGVAHLHHIAERLSLGVELSTALLIGLFQFIYTTLFGFYSAFLFARTGHVMAPILVHAFCNHMGLPDLQDLWQQDLWRRVVAIILYLAGFVGWMFLVPLATDPSIYDNTLYWNA
# B9: sala (protein)
# chain: MKLLIALFALVTAVNAQNGFGQVGQGGYGGQGGFGGFGGIGGQAGFGGQIGFTGQGGVGGQVGIGQGGVHPGQGGFAGQGSPNQYQPGYGSPVGSGHFHGTNPVESGHFHENPHEYPEHHGDHHREHHEHHGHHEHHGHHRH
# How the values were obtained:
# Test in all cases: MAPPIT interaction score (arbitrary units); higher = stronger binary interaction signal, active = hit call of the paper
# CG8128 = conditions: MAPPIT configuration: N-N; pair source set: Finley_Y2H
# CG8043 = conditions: MAPPIT configuration: N-N; pair source set: DPIM
# CG7137 = conditions: pair source set: Lit-BM-16
# CG7548 = conditions: MAPPIT configuration: N-N
# CG6996 = conditions: MAPPIT configuration: N-N; pair source set: Finley_Y2H
# Mcad = conditions: MAPPIT configuration: N-N; pair source set: Lit-BS-16
# Treh = conditions: MAPPIT configuration: N-N; pair source set: Finley_Y2H
# Unr = conditions: pair source set: Lit-BM-16
# gcm = conditions: MAPPIT configuration: N-N; pair source set: Finley_Y2H
# noi = conditions: MAPPIT configuration: N-N; pair source set: Finley_Y2H
# prd = conditions: MAPPIT configuration: N-N; pair source set: Finley_Y2H
# CG7747 = conditions: MAPPIT configuration: N-N; pair source set: Finley_Y2H
# CG7407 = conditions: MAPPIT configuration: N-C; pair source set: screen_3
# Dpm3 = conditions: MAPPIT configuration: N-C; pair source set: screen_4
# CG7044 = conditions: MAPPIT configuration: N-N; pair source set: Lit-BS-16
# aspr = conditions: MAPPIT configuration: N-N; pair source set: Lit-BS-16
# 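Also: HEK293T cells with Epo stimulation, STAT-responsive firefly luciferase reporter, fold induction versus unstimulated cells divided by the larger fold induction of two negative controls lacking either bait or prey.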
binder,measurement,setting,value
B1,MAPPIT interaction score,CG8128,2.14
B2,MAPPIT interaction score,CG8043,0.645
B3,MAPPIT interaction score,CG7137; MAPPIT configuration: N-C,3.33
same,MAPPIT interaction score,CG7137; MAPPIT configuration: N-N,0.66
B4,MAPPIT interaction score,CG7548; pair source set: Finley_Y2H,-0.0114
same,MAPPIT interaction score,CG7548; pair source set: Lit-BS-16,-0.0114
B5,MAPPIT interaction score,CG6996,0.192
same,MAPPIT interaction score,Mcad,1.44
same,MAPPIT interaction score,Treh,-0.289
same,MAPPIT interaction score,Unr; MAPPIT configuration: N-C,3.02
same,MAPPIT interaction score,Unr; MAPPIT configuration: N-N,2.17
same,MAPPIT interaction score,gcm,-0.368
same,MAPPIT interaction score,noi,4.3 (active)
same,MAPPIT interaction score,prd,-0.691
B6,MAPPIT interaction score,CG7747,1.91
B7,MAPPIT interaction score,CG7747,-0.185
B8,MAPPIT interaction score,CG7407,-0.229
same,MAPPIT interaction score,Dpm3,0.0475
B9,MAPPIT interaction score,CG7044,0.14
same,MAPPIT interaction score,aspr,-0.194
